This passage reports AC50 and activity, negative = inhibition results from PubChem BioAssay AID1851 (National Center for Advancing Translational Sciences (NCATS), 2009).

The campaign covered roughly 16,000 compounds. About 2,600 (16%) were called active. About 20% were inconclusive and are not listed. A selection follows. Unmarked numbers belong to inactive results. Calls follow the shape of the dose curve; as a rule, active = well fitted curve in the direction sought with a large enough effect; inconclusive = small, poorly fitted or top-dose-only effect, or effect the other way; inactive = no such curve, though single readings can be large or run the other way.
% is scaled to controls: 0 for no effect and ±100 for the full control effect.

This test deals with Cytochrome P450 2D6 (Homo sapiens) (UniProt P10635). In words: Cytochrome panel assay with activity outcomes. To be noted: recombinant CYP, pro-luciferin dealkylation, luminescence, p450-cyp2d6; series mostly up to 57.1 µM.
Sequence of Cytochrome P450 2D6 (Homo sapiens) (P10635 whole entry, looked up): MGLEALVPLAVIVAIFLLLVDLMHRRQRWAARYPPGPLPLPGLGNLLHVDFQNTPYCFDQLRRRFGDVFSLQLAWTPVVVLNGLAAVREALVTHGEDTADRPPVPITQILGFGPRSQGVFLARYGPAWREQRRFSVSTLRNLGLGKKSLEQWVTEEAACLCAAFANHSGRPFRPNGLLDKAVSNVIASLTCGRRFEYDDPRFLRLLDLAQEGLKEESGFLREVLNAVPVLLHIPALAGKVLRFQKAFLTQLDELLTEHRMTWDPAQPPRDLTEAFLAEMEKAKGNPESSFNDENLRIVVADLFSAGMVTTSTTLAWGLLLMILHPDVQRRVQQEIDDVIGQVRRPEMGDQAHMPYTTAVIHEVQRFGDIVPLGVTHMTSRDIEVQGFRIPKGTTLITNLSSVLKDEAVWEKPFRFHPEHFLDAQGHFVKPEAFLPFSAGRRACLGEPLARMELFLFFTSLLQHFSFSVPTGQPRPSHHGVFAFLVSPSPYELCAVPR
Turning to `CC(C)c1nnc(NC(=O)CCC(=O)N2CCN(c3ccccn3)CC2)s1`, the AC50 entry was “inactive”.
The same measure, in the same setting: with `COc1ccc(Oc2ncc3ncc(=O)n(C[C@H]4CCCO4)c3n2)cc1` the entry was “inactive”.
In the case of `COCC(=O)N1CCC[C@@]2(CCN(C(=O)Nc3cccc(F)c3)C2)C1`, the AC50 result is “inactive”.
Regarding `Oc1c(CN2CCCCC2)cc(Br)c2cccnc12`, the AC50 was 7940 nM (active).
`O=C(O)/C=C\[C@H](O)c1ccc(Cl)cc1`: the AC50 entry was “inactive”.
In the case of `COC(=O)C1=C(C)NC(C)=C(C(=O)OCCSc2ccccc2)[C@@H]1C`, the AC50 is 25100 nM (active).
Still for that read-out and setting: with `O=C(NCCc1ccccc1)N1c2ccccc2Sc2ccccc21` the figure was 20000 nM (active); with `COc1ccccc1CC(=O)O/N=C(\N)Cc1cccc2ccccc12`, “inactive”; with `C/C(=C\c1ccc(C(=O)O)cc1)c1ccc2c(c1)C(C)(C)CCC2(C)C`, 12.6 nM (active).
The same measure, in the same setting: with `O=C1C(O)=C(O)C(=O)C(O)=C1O` the entry was “inactive”; with `CCCCn1c(=N)n(CC(=O)c2ccco2)c2ccccc21`, 708 nM (active); with `COc1ccc(CNC(=O)C(c2ccc(C)cc2)N(Cc2cccs2)C(=O)c2ccc3c(c2)OCCO3)cc1` (stereo not given), “inactive”.
As to `Cn1cccc1C(=O)N1CCC2(CCCN(c3ccccc3)C2)CC1`, the AC50 entry was “inactive”.
The same measure, in the same setting: with `CCNC(=O)c1c(NC(C)=O)sc2c1CCCC2` the entry was “inactive”; with `c1ccc2c(CSCCc3ccncc3)cccc2c1`, 398 nM (active).
In the case of `CC1=C(C(=O)OCc2ccccc2)C(c2cccnc2)c2c(n(C)c(=O)n(C)c2=O)N1` (stereo not given), the AC50 entry is “inactive”.
On the same count and under the same terms, with `Cc1ccc(C2Nc3ccccc3C(=O)N2Cc2ccco2)cc1` (stereo not given) the entry was “inactive”.
The same measure, in the same setting: with `CCOc1cc(CNCCc2ccc(S(N)(=O)=O)cc2)cc(Cl)c1OCc1ccccc1` the figure was 355 nM (active); with `CC[C@H]1C2=C3C(CC[C@H]4C(OCc5ccc(F)cc5C(F)(F)F)OC[C@](C)([C@@H]34)N(C(=O)OC(C)(C)C)C2)C(COC)C1COC` (stereo not given in full), “inactive”.
Same read-out and setting: with `Cn1c(COc2nnc(-c3ccc(Cl)cc3)c3ccccc23)nc2ccccc21` the entry was “inactive”.
As to `O=C(CN(Cc1ccco1)C(=O)c1ccccc1)Nc1ccc(Cl)c(Cl)c1`, the AC50 is 25100 nM (active).
As to `CN1CCN(c2ncc3nc(-c4ccc(F)cc4)c(=O)n(Cc4cccs4)c3n2)CC1`, the AC50 entry is “inactive”.
For the compound `CC(C)(C)C(=O)NC(=S)NCCc1ccccc1`, the AC50 result was “inactive”.
With `O=C(O)[C@H](/C=C\c1ccccc1)c1ccccc1`, the activity, negative = inhibition is -18.1% [at 11.4 µM].
Consider `Cc1cccc(CNc2ccnc(-c3cccnc3)n2)c1`, for which the AC50 was 631 nM (active).
Turning to `CC(C)N=c1cc2n(-c3ccc(Cl)cc3)c3ccccc3nc-2cc1Nc1ccc(Cl)cc1`, the AC50 was 2510 nM (active).
The same measure, in the same setting: with `CCn1c(SCC(=O)NC(=O)NCc2ccco2)nnc1-c1cccs1` the entry was “inactive”; with `CCCC1(C(=O)OC)C=C2C(=C(C(C)C)C(=O)C2C)CN1` (stereo not given), “inactive”; with `C/C(=N\NC(=O)C1CC1c1ccccc1)c1cccs1` (stereo not given), “inactive”.
Take `NS(=O)(=O)c1ccc(CCNC(=O)C2CCCN2C(=O)OCc2ccccc2)cc1` (stereo not given): the AC50 result is “inactive”.
In the case of `COc1cc(C)cc(OC)c1/C=C\C(=O)O`, the activity, negative = inhibition is 2.34% [at 11.4 µM].
The same measure, in the same setting: with `Cc1nc(CN2CCCCC2)c(O)c(=O)[nH]1` the figure was -19.7% [at 11.4 µM].
As to `COc1ccccc1N1CCN(c2nc(-c3ccccc3)cc(C(F)(F)F)n2)CC1`, the AC50 entry was “inactive”.
Consider `Clc1ccc(CSCCc2ccncc2)cc1Cl`, for which the AC50 is 316 nM (active).
The same measure, in the same setting: with `O=C(Nc1ccccc1)N1CCCC2(CCNCC2)C1` the entry was “inactive”.
`COCCn1c(=O)c(-c2ccc(F)c(F)c2)nc2cncnc21`: the AC50 result was “inactive”.
The same measure, in the same setting: with `CC(=O)n1nc(-c2ccco2)nc1N` the entry was “inactive”.
As to `CC/C=C\CC[C@H](O)C1=CCCCC1=O`, the activity, negative = inhibition was 0.601% [at 11.4 µM].
Still for that read-out and setting: with `O=C(O)CCSCc1ccccc1` the figure was -5.23% [at 11.4 µM].
Regarding `CN(C)Cc1ccccc1-c1nccc(Nc2ccc(F)cc2)n1`, the AC50 is 10000 nM (active).
As to `O=C(c1ccco1)N1CCC[C@@]2(CCN(Cc3ccccc3)C2)C1`, the AC50 is 2000 nM (active).
Take `O=C(NCC1CCCO1)c1ccc2c(=O)n(Cc3ccco3)c(SCC(=O)N3CCCC3)nc2c1` (stereo not given): the AC50 result was “inactive”.
Turning to `CC(=O)N[C@@H](C(=O)O)C(C)(C)SN=O`, the AC50 entry is “inactive”.
Turning to `COC(=O)c1ccc(CCc2cc(O)ccc2O)cc1`, the activity, negative = inhibition is 7.07% [at 11.4 µM].
As for `O=C(O)CSc1ccn(Cc2ccccc2)c1`, the activity, negative = inhibition is 9% [at 11.4 µM].
The same measure, in the same setting: with `NCCSS(=O)(=O)CCN` the figure was 27.6% [at 11.4 µM].
As for `CN(C)CCSCCO`, the activity, negative = inhibition was 7.16% [at 11.4 µM].
Turning to `C[C@@H](c1ccccc1)N1C(=O)[C@H]2[C@H]3[C@H](O)[C@H](O)C/C(=N/OC[C@@H](O)COCc4ccco4)[C@@H]3CC[C@@H]2C1=O`, the activity, negative = inhibition is 3.23% [at 11.4 µM].
For `Cn1c(CNS(=O)(=O)c2ccc(F)cc2)n[nH]c1=S`, the AC50 result is “inactive”.
Still for that read-out and setting: with `CC(C)CN1CC[C@@]2(CCCN(S(=O)(=O)c3ccccc3)C2)C1` the figure was 501 nM (active); with `CCCn1nnc(NC(=O)c2ccc(-c3cccc(Cl)c3)o2)n1`, “inactive”.
On the same count and under the same terms, with `O=C(NCc1ccco1)c1nc2c(nnn2Cc2cccc(Cl)c2)c(=O)[nH]1` the entry was “inactive”; with `CC(=O)NCCNc1cc(-c2ccccc2CN(C)C)ncn1`, “inactive”.
For `O=C(O)C[C@H](Cc1ccc2c(c1)OCO2)C(=O)O`, the activity, negative = inhibition was -3.42% [at 11.4 µM].
On the same count and under the same terms, with `Nc1ccc(N=Nc2c(S(=O)(=O)O)cc3ccccc3c2S(=O)(=O)O)cc1` the figure was 8.88% [at 11.4 µM].
`Clc1ccc(CSc2nccn2Cc2ccccc2)cc1`: the AC50 is 5010 nM (active).
As to `CSc1nc(Oc2ccc(F)cc2)c2ccccc2n1`, the AC50 result is “inactive”.
Regarding `Cc1ccc(Oc2cc(N3CCOCC3)nc(-c3ccccc3)n2)cc1`, the AC50 result was “inactive”.
On the same count and under the same terms, with `Cc1ccc(N=C/C(C(=O)C(F)(F)F)=C(\O)c2cccs2)cc1` the entry was “inactive”; with `CC(C)CN(Cc1c(O)ccc2c3c(c(=O)oc12)CCC3)CC(C)C`, 224 nM (active).
The same measure, in the same setting: with `CCOC(=O)C1CCCN(C/C=C/c2ccccc2[N+](=O)[O-])C1` (stereo not given) the figure was 70.8 nM (active); with `CN1CCN(c2nc(-c3ccoc3)nc3ccccc23)CC1`, 15800 nM (active).
As for `O=C1[C@@H]2[C@H]3[C@H](O)[C@H](O)C/C(=N/OC[C@@H](O)COCc4ccco4)[C@H]3CC[C@H]2C(=O)N1c1ccc(F)cc1F`, the activity, negative = inhibition was -0.021% [at 11.4 µM].
On to `CC(C)C12CC[C@@]3(CC[C@H]4[C@@](C)(CCC[C@]4(C)C(=O)O)[C@@H]3C1)[C@@H](CN)C2`, for which the activity, negative = inhibition is 6.15% [at 11.4 µM].
As to `CN1c2ccccc2C(C)(C)C12C=Nc1c(cc(N3CCOCC3)c3ccccc13)O2` (stereo not given), the AC50 result is “inactive”.
On to `Cc1ccc(/C(O)=C2/C(=O)C(=O)N(CCCn3ccnc3)C2c2ccccn2)cc1` (stereo not given), for which the AC50 entry is “inactive”.
Still for that read-out and setting: with `N#CC(c1ccccn1)(c1ncc(C(F)(F)F)cc1Cl)N1CCOCC1` (stereo not given) the entry was “inactive”; with `COc1ncc2nc(-c3cccs3)c(=O)n(-c3ccccc3)c2n1`, “inactive”; with `S=C(S)O[C@@H]1C[C@@H]2C[C@H]1[C@@H]1CCC[C@H]21`, “inactive”.
Same read-out and setting: with `COC(=O)[C@@]1(Cc2ccc(OC)cc2)[C@H]2c3cc(C(=O)N4CCCC4)n(CCc4c[nH]c5ccc(O)cc45)c3C[C@H]2CN1C(=O)c1ccccc1` the entry was “inactive”; with `O=C(O)CCCCCCCC(=O)O`, “inactive”.
The same measure, in the same setting: with `COCCNc1nc(-c2cccc(NS(C)(=O)=O)c2)nc2ccccc12` the entry was “inactive”.
On to `CSc1ccc(NC(=O)NCCCN2CCN(c3ccccc3F)CC2)cc1`, for which the AC50 was 3550 nM (active).
Regarding `O=C1c2ccccc2-c2ccc(NC(=O)[C@H]3CCCC[C@@H]3C(=O)O)cc21`, the activity, negative = inhibition is -8.68% [at 11.4 µM].
For the compound `N#Cc1cccc(-c2ccc3ncnc(N4CCNCC4)c3c2)c1`, the AC50 result is “inactive”.
Turning to `Oc1oc(-c2ccccc2)nc1C=Nc1ccccc1`, the AC50 result is “inactive”.
As to `CC1CC(C)CN(C/C=C/c2ccccc2[N+](=O)[O-])C1` (stereo not given), the AC50 was 631 nM (active).
In the case of `COc1ccccc1CN1CCC2(CC1)CCN(C(=O)c1ccco1)CC2`, the AC50 is 12600 nM (active).
As to `Cn1c(=O)c2cc(S(=O)(=O)NCCC(=O)Nc3ccc(Cl)cc3)ccc2n(C)c1=O`, the AC50 result was “inactive”.
Same read-out and setting: with `COc1cccc(/C(O)=C2/C(=O)C(=O)N(c3ccccn3)C2c2ccc(OC)c(OC)c2)c1` (stereo not given) the entry was “inactive”; with `CCn1c(-c2nonc2NC(=O)c2ccccc2)nc2ccccc21`, “inactive”.
In the case of `CCCC[P+](CCCC)(CCCC)Cc1ccc(NC(=O)[C@@H](Cc2ccc3ccccc3c2)NC(=NC2CCCCC2)NC2CCCCC2)cc1`, the AC50 entry is “inactive”.
Same read-out and setting: with `O=[n+]1c2c(n([O-])c3cc(F)c(F)cc31)CCCC2` the entry was “inactive”.
On to `CC1CCCN(C/C=C/c2ccccc2[N+](=O)[O-])C1` (stereo not given), for which the AC50 was 1000 nM (active).
As for `Cn1cc(-c2nc3cncnc3n(Cc3ccccc3Cl)c2=O)c2ccccc21`, the AC50 entry was “inactive”.
Same read-out and setting: with `CN(C)CCn1c(C(=O)O)cc2ccccc21` the entry was “inactive”; with `C=CCSC[C@@H]1Nc2cc(Cl)c(S(N)(=O)=O)cc2S(=O)(=O)N1`, “inactive”.
On to `O=[N+]([O-])c1ccc2ncccc2c1CCc1c([N+](=O)[O-])ccc2ncccc12`, for which the activity, negative = inhibition is -19.7% [at 11.4 µM].
On to `COC(=O)C(NC(=O)c1ccccc1)=C1C=C(C)OC(C)=C1`, for which the AC50 entry was “inactive”.
`Cc1cc(Cl)ccc1Oc1ncc(-c2ccc(Cl)cc2)cn1`: the AC50 entry is “inactive”.
`c1ccc(CCSc2nccn2-c2ccccc2)cc1`: the AC50 is 1410 nM (active).
Still for that read-out and setting: with `Cc1ccc(S(=O)(=O)CCc2nnc(NC(=O)COc3cccc(C)c3)s2)cc1` the entry was “inactive”; with `CCc1ccc(CSc2nccn2-c2ccccc2)cc1`, 17800 nM (active).
Regarding `CC(C)CN1CCCC2(CCN(C(=O)c3cccn3C)CC2)C1`, the AC50 entry was “inactive”.
Same read-out and setting: with `N/C(=N\OC(=O)c1cc(-c2ccccc2)nc2ccccc12)c1ccc(Cl)cc1` the entry was “inactive”; with `CCN(CC)Cc1c(O)c(Cl)cc2c3c(c(=O)oc12)CCCC3`, 2510 nM (active).
In the case of `CSc1nc(-c2ccccc2)nn1C(=O)c1ccccc1`, the AC50 entry was “inactive”.
Take `CNCCc1ccccn1`: the AC50 entry is “inactive”.
As for `CN1CCN(Cc2nc3cccc4c3c([n+]2[O-])-c2ccccc2-4)CC1`, the activity, negative = inhibition was -3.37% [at 11.4 µM].
Regarding `NC[C@H]1O[C@H](n2cnc3c(N)ncnc32)C[C@@H]1O`, the activity, negative = inhibition is 8.01% [at 11.4 µM].
